# Laboratory results published in PubChem BioAssay.
# Entries with a potency or affinity are not part of this list. Activity calls are given as the source filed them.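 The calls were made as follows: active = a fitted half-maximal concentration no higher than twice the top valid tested dose, with signal falling as cells die; inconclusive = flat curve between -70% and -30%, or poor fit; inactive = the rest, including signal rising instead of falling.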
# Experiment: HeLa cell cytotoxicity, dose response, cytotoxicity control, ATP luminescence, cherry-pick samples (AID 687004)
# Conditions: HeLa viability, ATP luminescence (CellTiter-Glo), 48 h; series mostly up to 26 µM
row,SMILES,outcome
1,O=C(NCCN1CCCCC1)[C@@H]1N[C@@H]2c3ccc(-c4ccncc4)c(=O)n3C[C@@H]2[C@H]1CO,inactive
2,CCCC(=O)Nc1ccc2c(c1)C(=O)N(C)C[C@H](OC)[C@@H](C)CN(C(=O)c1cccnc1)[C@H](C)CO2,inactive
3,CC(C)CC#Cc1cnc2c(c1)C(=O)N([C@H](C)CO)C[C@H](C)[C@@H](CN(C)Cc1cccc(F)c1)O2,inactive
4,Cc1noc(C)c1NC(=O)Nc1ccc2c(c1)C(=O)N([C@@H](C)CO)C[C@H](C)[C@H](CN(C)CC1CCCCC1)O2,inactive
5,C[C@H]1CN([C@@H](C)CO)C(=O)c2ccccc2-c2ccccc2CO[C@H]1CN(C)S(=O)(=O)c1cccc(C#N)c1,inactive
6,COc1ccccc1CNC(=S)NCc1ccc(Cl)cc1,inactive
7,CC(C)NC(=O)Nc1ccc2c(c1)CC(=O)N([C@@H](C)CO)C[C@@H](C)[C@H](CN(C)C(=O)Nc1ccc3c(c1)OCO3)O2,inactive
8,CC(C)CC#Cc1cnc2c(c1)C(=O)N([C@H](C)CO)C[C@H](C)[C@H](CN(C)C(=O)c1cccnc1)O2,inactive
9,C[C@@H]1CCCCO[C@@H](CN(C)C(=O)Nc2ccc3c(c2)OCO3)[C@@H](C)CN([C@H](C)CO)C(=O)c2cc(NC(=O)Nc3cccc4ccccc34)ccc2O1,inactive
10,Cc1ccc(NC(=O)N2CCCC2C(=O)Nc2c(C)cc(C)cc2C)cc1 (stereo not drawn),inactive
11,COCCNC(=O)C[C@@H]1C[C@H]2c3cc(NC(=O)C4CCOCC4)ccc3O[C@H]2[C@H](CO)O1,inactive
12,COc1cccc(NC(=O)N2C[C@H](O)COC[C@H]3O[C@@H](CC(=O)NCc4ccccc4F)CC[C@@H]32)c1,inactive
13,C[C@H](CO)N1C[C@H](C)[C@@H](CN(C)C(=O)c2ccncc2)OCCCC[C@H](C)Oc2ccc(NC(=O)Cc3ccccc3)cc2C1=O,inactive
14,Cc1noc(C)c1S(=O)(=O)Nc1ccc2c(c1)C(=O)N([C@@H](C)CO)C[C@@H](C)[C@@H](CN(C)Cc1ccccc1)OCCCC[C@H](C)O2,inactive
15,Cc1cccc(C)c1NC(=O)CN(C)C(=O)C1CC1C (stereo not drawn),inactive
16,S=C(Nc1ccc(Cl)cc1Cl)Nc1ccccc1Oc1ccccc1,inactive
17,CC(C)NC(=O)Nc1ccc2c(c1)C(=O)N([C@@H](C)CO)C[C@H](C)[C@@H](CN(C)S(=O)(=O)c1cccs1)OCCCC[C@H](C)O2,inactive

row,SMILES,outcome
1,CNC[C@@H]1OCCCC[C@@H](C)Oc2ccc(NS(=O)(=O)c3ccc(Cl)cc3)cc2C(=O)N([C@H](C)CO)C[C@H]1C,inactive
2,Cc1noc(C)c1S(=O)(=O)Nc1ccc2c(c1)CC(=O)N([C@H](C)CO)C[C@H](C)[C@H](CN(C)S(=O)(=O)c1cccs1)O2,inactive
3,CC(C)NC(=O)N(C)C[C@H]1OCCCC[C@H](C)Oc2ccc(NC(=O)c3ccccc3)cc2C(=O)N([C@@H](C)CO)C[C@@H]1C,inactive
4,Cc1cccc(-c2ccc([C@H]3[C@H](CO)N4CCCCN(C(=O)c5ccc6c(c5)OCO6)C[C@@H]34)cc2)c1,inactive
5,C[C@@H]1CN([C@@H](C)CO)C(=O)c2cc(NC(=O)C3CC3)ccc2O[C@H]1CN(C)CC1CCCCC1,inactive
6,COc1ccc(S(=O)(=O)N[C@H]2C=C[C@H](CC(=O)N3CCC(Cc4ccccc4)CC3)O[C@@H]2CO)cc1,inactive
7,Cc1noc(C)c1NC(=O)N(C)C[C@H]1OCCCC[C@H](C)Oc2ccc(NC(=O)NC(C)C)cc2C(=O)N([C@@H](C)CO)C[C@@H]1C,inactive
8,COc1ccc(NC(=O)N(C)C[C@@H]2OCCCC[C@@H](C)Oc3ccc(NC(=O)Nc4ccc5c(c4)OCO5)cc3C(=O)N([C@@H](C)CO)C[C@H]2C)cc1,inactive
9,O=C(NC(=S)Nc1cccc(F)c1)c1cccc([N+](=O)[O-])c1,inactive
10,CCCC(=O)N1CCC1(C)C(=O)Nc1ccc(C)cc1 (stereo not drawn),inactive
11,CCCNC(C)C(=O)Nc1ccccc1C (stereo not drawn),inactive
12,COCCN1C(=S)N[C@@H](c2ccccc2)C(C(=O)OC)=C1C,inactive
13,Cc1ccccc1NC(=O)C(=O)NCCCN1CCCC1=O,inactive
14,Cc1ccc(S(=O)(=O)N[C@H]2C=C[C@@H](CC(=O)N3CCC(Cc4ccccc4)CC3)O[C@H]2CO)cc1,inactive
15,C[C@H](O)C#Cc1ccc2c(c1)O[C@H](CN(C)Cc1ccncc1)[C@H](C)CN([C@H](C)CO)S2(=O)=O,inactive
16,CC(C)NC(=O)Nc1ccc2c(c1)C(=O)N([C@@H](C)CO)C[C@@H](C)[C@@H](CN(C)C(=O)NC(C)C)OCCCC[C@@H](C)O2,inactive
